The list is not random: actives were taken first. Their share in the collection is about 19%.
HT1080 IDH1KD tx – toxicity to HT-1080 IDH1 knockdown cells (counter line) | actives 2% (n = 360,000) | Potency, µM (doses to about 46.1 µM), for inactives: at the top dose activity, negative = toxicity, most hits filed as cytotoxic | HT-1080 IDH1 knockdown viability, ATP luminescence, 48 h;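 note: potency is the fitted concentration of half-maximal effect; 0% = DMSO wells and -100% = cell-free medium wells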
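% activity derives from luminescence (CellTiter-Glo), normalised to DMSO and no-cell wells. HT-1080-IDH1KD cells, 750/well, had 48 h compound exposure at 37 °C.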
TDP1 cell CPT – DT40-hTDP1 cell growth loss with CPT; chicken DT40 Tdp1-/-;hTDP1 cells + 20 nM CPT, ATP luminescence, 48 h; Potency, µM (doses to about 46.2 µM), for inactives: top-dose activity change, negative = growth inhibition, actives largely listed as inhibitors; actives 12% (n = 420,000); AID 686979; note: potency is the fitted concentration of half-maximal effect; nearly all actives have a fitted effect of over 55% in size
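Cell growth measured by CellTiter-Glo luminescence after a minimum 48 h, 37 C compound exposure with 20 nM CPT in Tdp1-knockout DT40 cells stably expressing hTDP1, seeded 400/well; qHTS titration format.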
TDP1 cell noCPT – qHTS for Inhibitors of human tyrosyl-DNA phosphodiesterase 1 (TDP1): qHTS in cells in absence of CPT; actives 15% (n = 420,000); DT40 Tdp1-/- hTDP1 cells, no CPT, ATP luminescence, 48 h; AID 686978, 2013; Potency, µM (highest dose often 46.2 µM), inactives show at the top dose activity change, negative = growth inhibition, hits mostly inhibitors; note: potency is the fitted concentration of half-maximal effect; nearly all actives have a fitted effect of over 55% in size
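DT40 Tdp1-/-;hTDP1 cells, no CPT (DMSO vehicle only), 400 cells/well; compounds pin-transferred; ≥48 hr, 37 °C; CellTiter-Glo 30 min RT dark, luminescence read.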
IL1B secr inh – blocks inflammasome-driven IL-1 beta release | activity change, % at 57.5 µM | THP-1 LPS/ATP IL-1B secretion, AlphaLISA, 16 h; stronger effect = lower value | actives 4.7% (n = 360,000) | AID 743279; in the data active = activity change below about -50%; inconclusive = mostly about -30% to -49%
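THP-1 cells pretreated 1 hr with compounds (up to 57.5 uM final), then stimulated with LPS (250 ng/mL final) plus ATP (1.25 mM final); secreted IL-1B measured by AlphaLISA after 16 hr, decreased signal indicating inhibition.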
ELG1 repair inh – ELG1-dependent DNA repair inhibition; AID 504467; actives 2.3% (n = 330,000); Potency, µM (series often up to 46.1 µM), for the others: at the highest dose activity change, negative = inhibition, actives largely listed as inhibitors; HEK293T ELG1-luciferase reporter, luminescence, 16 h; DNA damage induced by 5-fluorouridine; note: potency is the fitted concentration of half-maximal effect; nearly all actives have a fitted effect of over 55% in size
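Overnight (16 hr) co-exposure of 2,000 cells/well to 5-fluorouridine and compound at 37 °C preceded detection. Luciferase was quantified via ONE-Glo luminescence; loss of signal denotes inhibition.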
HT1080NT lethal – kills 2HG-producing HT-1080-NT fibrosarcoma cells; HT-1080-NT fibrosarcoma viability, CellTiter-Glo ATP luminescence, 48 h; Potency, µM (titrated, usually from 46.1 µM), inactives show top-dose activity, negative = less viability, usual class: cytotoxic; actives 1.6% (n = 360,000);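 note: NT is the 2HG producing partner of a matched IDH1 knockdown line; potency is the fitted concentration of half-maximal effect; 0% = DMSO-treated cells and -100% = media-only wells without cells; nearly all actives have a fitted effect of over 55% in size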
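A 48-hour cytotoxicity screen used HT-1080-NT cells plated 2 hours before compound delivery. ATP-based CellTiter-Glo luminescence measured viability, normalized to DMSO and no-cell controls.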
Active calls of the source: *. Unless noted, calls come from the whole dose curve; as a rule, active = well fitted curve in the direction sought with a large enough effect; inconclusive = small, poorly fitted or top-dose-only effect, or another doubt; inactive = no such curve, though single readings can be large; an effect the other way counts as inactive or inconclusive. Unless noted, % is set by controls: 0 for no effect and ±100 for the full control effect.

`Cc1ccc(NC(=S)N/N=C2\CCCCC2C)cc1` (stereo not drawn) gave HT1080 IDH1KD tx inconclusive, TDP1 cell CPT 5.17µM*, TDP1 cell noCPT 9.2µM*, IL1B secr inh 4.3, ELG1 repair inh 10.0% and HT1080NT lethal inconclusive.
For O=[N+]([O-])c1ccc2[nH]c(=S)sc2c1 the results were HT1080 IDH1KD tx -19.2%, TDP1 cell CPT 23.1µM*, TDP1 cell noCPT 20.6µM*, IL1B secr inh -22.5 and HT1080NT lethal inconclusive.
O=C(Nc1ccccc1)c1cc(C2CCCCN2C(=O)CCc2ccccc2)on1 (stereo not drawn) was read as HT1080 IDH1KD tx -2.9%, TDP1 cell CPT inconclusive, TDP1 cell noCPT -25.8%, IL1B secr inh 9.4 and HT1080NT lethal -1.2%.
Screening CCc1ccc2c(c1)NC(=O)C2(C)Cc1ccccc1C#N (stereo not drawn) returned HT1080 IDH1KD tx inconclusive, TDP1 cell CPT inconclusive, TDP1 cell noCPT inconclusive, IL1B secr inh 10.0 and HT1080NT lethal -25.3%.
c1cnc2c(c1)ccc1cccnc12 was read as HT1080 IDH1KD tx 7.31µM*, TDP1 cell CPT 3.66µM*, TDP1 cell noCPT 3.66µM*, IL1B secr inh 110.1, ELG1 repair inh inconclusive and HT1080NT lethal 7.31µM*.
`Cc1cc(N=Nc2ccccc2)cc(C)c1NC(=O)C(F)(F)F` gave HT1080 IDH1KD tx -3.1%, TDP1 cell CPT inconclusive, TDP1 cell noCPT inconclusive, IL1B secr inh inconclusive and HT1080NT lethal -2.6%.
`Cn1ccc2c(N3CCOCC3)cc3c(c21)C1CCC3C1` (stereo not drawn) gave HT1080 IDH1KD tx -3.9%, TDP1 cell CPT -27.9%, TDP1 cell noCPT inconclusive, IL1B secr inh -3.0 and HT1080NT lethal 8.0%.
CN(Cc1ccccc1)C(=O)c1ccc(Nc2nc(C(N)Cc3ccccc3)cs2)nc1 (stereo not drawn) was read as HT1080 IDH1KD tx 20.6µM*, TDP1 cell CPT 14.6µM*, TDP1 cell noCPT 13µM*, IL1B secr inh -8.9 and HT1080NT lethal inconclusive.
`CCOC(=O)/C(=N\Nc1ccccc1[N+](=O)[O-])c1csc(N)n1` gave HT1080 IDH1KD tx -1.4%, TDP1 cell CPT inconclusive, TDP1 cell noCPT inconclusive, IL1B secr inh -26.0, ELG1 repair inh 13.7% and HT1080NT lethal -2.0%.
N#C/C(=C\c1ccc(N2CCCC2)c([N+](=O)[O-])c1)c1nc2ccccc2[nH]1 was read as HT1080 IDH1KD tx 7.3%, TDP1 cell CPT -1.3%, TDP1 cell noCPT 11.3%, IL1B secr inh 0.0, ELG1 repair inh inconclusive and HT1080NT lethal 13.4%.
Screening O=C(Nc1nnc(-c2ccc(F)cc2)o1)c1cccc([N+](=O)[O-])c1 returned HT1080 IDH1KD tx inconclusive, TDP1 cell CPT 3.66µM*, TDP1 cell noCPT 3.26µM*, IL1B secr inh 95.4, ELG1 repair inh inconclusive and HT1080NT lethal -24.9%.
Screening COc1ccc(O)c(-c2[nH]ncc2C(=O)c2ccccc2)c1 returned HT1080 IDH1KD tx -1.6%, TDP1 cell CPT -27.7%, TDP1 cell noCPT -27.4%, IL1B secr inh -10.2, ELG1 repair inh 23.1µM* and HT1080NT lethal -1.3%.
For NS(=O)(=O)c1ccc(Nc2ccc3cc(S(=O)(=O)N4CCCCC4)ccc3n2)cc1 the results were HT1080 IDH1KD tx -0.1%, TDP1 cell CPT inconclusive, TDP1 cell noCPT inconclusive, IL1B secr inh inconclusive, ELG1 repair inh -7.8% and HT1080NT lethal 0.4%.
O=C1Cc2ccccc2C(c2ccc(Cl)cc2)N1 (stereo not drawn) was read as HT1080 IDH1KD tx -22.6%, TDP1 cell CPT inconclusive, TDP1 cell noCPT inconclusive, IL1B secr inh 2.6, ELG1 repair inh -18.2% and HT1080NT lethal -8.3%.
`O=C(c1cccc(S(=O)(=O)N2CCOCC2)c1)N(Cc1ccco1)Cc1cccs1` gave HT1080 IDH1KD tx 1.6%, TDP1 cell CPT inconclusive, TDP1 cell noCPT inconclusive, IL1B secr inh 1.3, ELG1 repair inh inconclusive and HT1080NT lethal 0.1%.
For O=C(NN=Cc1c(O)ccc2ccccc12)C1CC1 the results were HT1080 IDH1KD tx 11.6µM*, TDP1 cell CPT 5.8µM*, TDP1 cell noCPT 5.17µM*, IL1B secr inh 120.5 and HT1080NT lethal inconclusive.
Screening CSc1ccccc1NC(=O)CO/N=C(\C)c1cc2ccccc2o1 returned HT1080 IDH1KD tx -11.3%, TDP1 cell CPT inconclusive, TDP1 cell noCPT inconclusive, IL1B secr inh inconclusive, ELG1 repair inh inconclusive and HT1080NT lethal -3.4%.
C=CCn1c(N)c(C(=O)NCC2CCCO2)c2nc3ccccc3nc21 (stereo not drawn) was read as HT1080 IDH1KD tx -23.2%, TDP1 cell CPT inconclusive, TDP1 cell noCPT inconclusive, IL1B secr inh inconclusive, ELG1 repair inh 10.3µM* and HT1080NT lethal inconclusive.
Cc1cccc2nc(-c3cccnc3)c(Nc3ccc(C(C)C)cc3)n12 was read as TDP1 cell CPT inconclusive and TDP1 cell noCPT 16.4µM*.
`Cc1nn(-c2ccccc2)c(Cl)c1C1C(C#N)=C(N)Oc2c1c(C)nn2-c1ccccc1` (stereo not drawn) gave HT1080 IDH1KD tx 1.2%, TDP1 cell CPT -17.6%, TDP1 cell noCPT inconclusive, IL1B secr inh 0.0, ELG1 repair inh -1.0% and HT1080NT lethal -5.1%.
Screening Cc1ccc(C)c(N2CCN(C(=O)c3ccc(CS(=O)Cc4cccc(Cl)c4)o3)CC2)c1 (stereo not drawn) returned HT1080 IDH1KD tx -17.4%, TDP1 cell CPT inconclusive, TDP1 cell noCPT -14.0%, IL1B secr inh -74.7*, ELG1 repair inh -22.8% and HT1080NT lethal -23.0%.
Screening CC(C)(C)c1ccc(NC(=O)c2ccsc2)cc1 returned HT1080 IDH1KD tx inconclusive, TDP1 cell CPT inconclusive, TDP1 cell noCPT 23.1µM*, IL1B secr inh inconclusive, ELG1 repair inh inconclusive and HT1080NT lethal -26.5%.
`COc1ccc(OC)c(CCNC(=O)c2cc3c(-c4ccccc4F)nn(C)c3s2)c1` gave TDP1 cell CPT 11.6µM* and TDP1 cell noCPT 8.2µM*.

Screens (PubChem BioAssay)
